From PubChem BioAssay AID2314 (National Center for Advancing Translational Sciences (NCATS), 2010) come the findings set out here.

In all, about 300,000 compounds went through this assay and about 37,000 (12%) were called active. Rule as the data show it: active = max response mostly above about 13% (no sharp cut-off); inactive = mostly below about 14%. Many of the other results were omitted from the sample, so actives are more common in it than they were.

The assay in a line: Cycloheximide Counterscreen for Small Molecule Inhibitors of Shiga Toxin. Also: read at 38.3 µM for the half of the compounds with a filed dose; 0% is about no effect. Particulars: cell reporter, cycloheximide protein synthesis inhibition counterscreen; active compounds read high.
Turning to `CN1CCN(/N=C/c2c[nH]c3ccccc23)CC1`, the max response is 0.776% (inactive).

Take `COc1ccc(CCNC(=O)c2ccccc2OCc2ccccc2)cc1`: the max response was -1.84% (inactive).

In the case of `COCn1c(C(O)c2ccccc2)cc2ccccc21` (stereo unspecified), the max response was 5.67% (inactive).

On to `COc1cccc(NCCC(=O)c2cccc([N+](=O)[O-])c2)c1`, for which the max response is 34.7% (active).

On to `COc1cccc(C2CC(c3cccs3)=NN2C(=O)CSC2=NCCS2)c1OC` (stereo unspecified), for which the max response is -1.93% (inactive).

As for `Cc1ccc(C)c(N2CCN(S(=O)(=O)c3c(C)[nH]c(C)c3C(=O)N3CCCC3)CC2)c1`, the max response was -1.94% (inactive).

On to `O.O.O.O=S(=O)([O-])OC[C@H]1O[C@@H](O[C@]2(COS(=O)(=O)[O-])O[C@H](OS(=O)(=O)[O-])[C@@H](OS(=O)(=O)[O-])[C@@H]2OS(=O)(=O)[O-])[C@H](OS(=O)(=O)[O-])[C@@H](OS(=O)(=O)[O-])[C@@H]1OS(=O)(=O)[O-].[Al]`, for which the max response is -3.55% (inactive).

`Cc1ccc2nc(/C(C#N)=C\c3ccc(OC(=O)c4cccs4)cc3)[nH]c2c1`: the max response was 29.1% (active).

For `CCN(C(=O)COC(=O)c1ccc(COc2ccc3c(C)cc(=O)oc3c2)cc1)C1CCS(=O)(=O)C1` (stereo unspecified), the max response is 21.1% (active).

Take `Cc1nn(-c2ccccc2)c(C)c1NC(=O)COc1ccc(Cl)cc1Cl`: the max response was -1.6% (inactive).

In the case of `O=C(NCCCn1ccnc1)c1cc(-c2ccccc2)on1`, the max response is 27.9% (active).

Regarding `CN(C)S(=O)(=O)c1ccc(NC(=O)COC(=O)c2n[nH]c3ccccc23)cc1`, the max response is -0.614% (inactive).

For the compound `Cc1ccc(S(=O)(=O)NCC(=O)N2CCOCCOCCOCCOCC2)cc1`, the max response was -3.49% (inactive).

For `CN(CC(=O)Nc1ccc(F)cc1)C(=O)c1ccc(-c2ccc(Cl)cc2)o1`, the max response was 10.2% (inactive).

In the case of `CCc1nc(N2CCN(c3nc(C)cc(C)n3)CC2)c2oc3ccccc3c2n1`, the max response was 2.99% (inactive).

For the compound `COc1ccc(N(CC(=O)NC(C)(C)C)C(=O)c2ccco2)cc1`, the max response is 1.33% (inactive).

In the case of `COc1ccccc1/C=C/C=N/NC(=O)CN1CCN(Cc2ccccc2)CC1`, the max response is -1.49% (inactive).

For `O=C(c1cc2nc(-c3ccccc3)cc(-c3ccccc3)n2n1)N1CCC2(CC1)OCCO2`, the max response was 3.88% (inactive).

For `O=C(CSc1nnc(-c2ccco2)n1Cc1ccccc1)NC(=O)NCc1ccco1`, the max response was 9.36% (inactive).

As to `O=C(CC(n1cncn1)C(Cl)(Cl)Cl)c1ccc([N+](=O)[O-])cc1` (stereo unspecified), the max response was -2.22% (inactive).

`CCN(CC(=O)Nc1ccccc1OC)C(=O)Cn1cnc2ccccc2c1=O`: the max response is 1.69% (inactive).

As to `CCOC(=O)c1c(C)[nH]c(C)c1S(=O)(=O)N(C)CC(=O)Nc1ccccc1C`, the max response is -6.33% (inactive).

`CCN(CC)c1ccc(C(=O)N/N=C(\C)c2cccc(OC)c2)cc1`: the max response was -2.4% (inactive).

Regarding `COc1cc(N2C(=O)CSC2=S)cc(OC)c1OC`, the max response is -3.84% (inactive).

Take `O=C(N/N=C\c1ccc(Br)cc1)c1ccc(Cn2cccn2)o1`: the max response is 19.8% (active).

With `Cc1ccc(-c2cn3cc([N+](=O)[O-])ccc3n2)cc1`, the max response was 92.8% (active).

`CCc1ccc(N(C(=O)c2csnn2)C(C(=O)NC2CCCCC2)c2cccnc2)cc1` (stereo unspecified): the max response was 6.38% (inactive).

Consider `CC(NC(=O)c1cc(=O)[nH]c2ccccc12)c1ccc(F)cc1F` (stereo unspecified), for which the max response is -4.29% (inactive).

In the case of `Cn1cccc1/C=N/NC(=O)CNc1cccc2ccccc12`, the max response was 4.6% (inactive).

Regarding `O=C1NC(c2ccccc2)Oc2ccccc21` (stereo unspecified), the max response was -1.34% (inactive).

As to `O=C(N/N=C/c1ccco1)c1csc2c1CCCC2`, the max response was 54.4% (active).
